Data as given in PubChem BioAssay (NCI).
This is part of a sample that, as a whole, favours compounds with a hit. Of some 79,000 tested, about 15% had one in any assay. A number with no mark means an inactive call. Activity calls are given as the source filed them. No stated cut-off is given here; in the data, active means growth inhibition above about 70%; inactive means the rest.

Test: NCI Yeast Anticancer Drug Screen. Data for the rad50 strain (AID 155);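 further: 0% = growth of vehicle-only cultures of the same strain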
Details: S. cerevisiae rad50 strain growth inhibition; at 50.0 µM; stronger effect = higher value
How it was run: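 Growth of the mutant yeast was measured after compound exposure and referenced to vehicle-treated cultures.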

SMILES | growth inhibition
CC1(C)[C@H](C(=O)O)CC[C@]1(C)C(=O)O | 9.9%
Brc1ccc(CN(Cc2ccccc2)Cc2ccccc2)cc1 | -13.3%
CN(C)c1nc(N)nc(CS)n1 | 10.8%
CC(=O)Oc1ccc2c(c1)c1c(OC(C)=O)c(N(C)C(C)=O)cc(OC(C)=O)c1n2C | 22.4%
CN(C)CCSCC(=O)N1c2ccccc2Sc2ccc(Cl)cc21 | -5.25%
CC(=O)Oc1cc2c(cc1C(NC(N)=O)c1ccc3c(c1)OCO3)OCO2 (stereo not given) | 1.95%
CCCCCCCCCCCCN=Cc1cc(Cc2ccc(O)c(C=NCCCCCCCCCCCC)c2)ccc1O | 85.7% (active)
O=c1[nH]c(=O)n(C2CC(O)C(CO)O2)cc1/C=C/Br (stereo not given) | -17.9%
CC(C)(C)OC(=O)CC(c1ccccc1)c1ccccc1 | -11.5%
CC(=O)OCSc1ncnc2c1ncn2CN1CCOCC1 | 7.15%
c1ccc(CCCC2Sc3cccc4cccc(c34)S2)cc1 | -47.2%
Cc1c2oc3c(C)ccc(C(=O)NCCN4CCN(c5ccccc5)CC4)c3nc-2c(C(=O)NCCN2CCN(c3ccccc3)CC2)c(N)c1=O | -4.7%
CO/N=C1C=C/C(=N\OC)C\1 | 10.7%
C(CCc1nnc2c(n1)CCCC2)Cc1nnc2c(n1)CCCC2 | -7.6%
Nc1nc2ncn(CC(O)COC(=O)c3ccccc3)c2c(=O)[nH]1 (stereo not given) | 23.8%
COC(=O)C1(C(=O)OC)CC(=O)c2c(OC(=O)c3cccc(OC)c3C#N)ccc(OC(=O)c3cccc(OC)c3C#N)c2C1 | 1.05%
CCCSC(=O)Nc1ccc(Cc2ccc(NC(=O)SCCC)cc2)cc1 | 2.05%
CCCc1cc(=O)oc2c3c(c4c(c12)OC(C)(C)C=C4)OC(C)[C@H](C)[C@@H]3O (stereo not given in full) | 14.4%
COc1cccc(-c2nc(-c3cnccn3)n(Cc3ccccc3)n2)c1 | -49.1%
Cc1nc2nc(N)nnc2c(=O)[nH]1 | -7.25%
C(=C\P(c1ccccc1)c1ccccc1)/P(/C=C/P(c1ccccc1)c1ccccc1)c1ccccc1 | -18.4%
O=C(c1cccs1)c1cccs1 | -6.4%
Cc1cn(C2CC(OC(=O)C(Cc3ccccc3)NC(=O)OCc3ccccc3)C(COC(=O)C(Cc3ccccc3)NC(=O)OCc3ccccc3)O2)c(=O)[nH]c1=O (stereo not given) | -14.9%
C/C(=C(/O)c1ccc(Cl)cc1)c1nc2cc(Cl)cc([N+](=O)[O-])c2[nH]c1=O | 37%
CC(=O)OCC1OC(OC(C)=O)C(NS(=O)(=O)Cc2ccccc2)C(OC(C)=O)C1OC(C)=O (stereo not given) | 10.5%

Test: NCI Yeast Anticancer Drug Screen. Data for the mec2-1 strain (AID 157)
Details: S. cerevisiae mec2-1 strain, at 50.0 µM, stronger effect = higher value
How it was run: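 Cells of the genetically defined mec2-1 yeast strain are incubated with test compound. Inhibition of growth is calculated against vehicle-treated controls.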

SMILES | growth inhibition
COC(=O)c1ccccc1OC(=S)N(C)C | -11.4%
C=C(C)C#CC1(O)C=C(OC)C(OC)=CC1=O (stereo not given) | -12.7%
CCOC(=O)/C(C#N)=C\N(C)C | -12.7%
O=S1c2ccc(Cl)cc2CC(SSC2Cc3cc(Cl)ccc3S(=O)c3ccccc32)c2ccccc21 (stereo not given) | -35.6%
O=C1OC(=O)c2ccccc21 | -15.2%
Cc1nc(Nc2ccc(Cl)c(Cl)c2)sc1C(/C=C/c1ccc2c(c1)OCO2)=N/Nc1ccc([N+](=O)[O-])cc1[N+](=O)[O-] | -14.3%
O=C(N/N=C/c1ccc(Cl)cc1)C(c1ccccc1)N1CCCCC1 (stereo not given) | -2.65%
O=[N+]([O-])c1ccc(N=NN2CCOCC2)cc1 | 3.5%
CC(C)(C)C(=O)CC(=O)C(C)(C)C.CC(C)(C)C(=O)CC(=O)C(C)(C)C.CC(C)(C)C(=O)CC(=O)C(C)(C)C.[Co] | -8.95%
CSC(=N\N=C\c1c(F)cccc1Cl)/N=C/N(C)C | -4.1%
O=C(O)c1cscc1Cc1ccccc1 | -2.25%
C=C(CCCC(C)OC(C)OCC)[Si](C)(C)C (stereo not given) | -52%
CC1(C)N=C(N)N=C(N)N1c1cccc(OCc2cccc([N+](=O)[O-])c2)c1 | 7.2%
Cc1cc(S(=O)(=O)O)c(NC(=O)C(=O)C2C=CCS2(=O)=O)cc1Cl (stereo not given) | -20.8%
C=C(C)C(=O)OC1C[C@H](COC(C)=O)C2CC=C(CO)C2C2OC(=O)C(=C)[C@H]12 (stereo not given in full) | 15.1%
CC1(C)[C@H](C(=O)O)CC[C@]1(C)C(=O)O | -13.1%
Brc1ccc(CN(Cc2ccccc2)Cc2ccccc2)cc1 | -8.3%
CN(C)c1nc(N)nc(CS)n1 | 10.4%
CC(=O)Oc1ccc2c(c1)c1c(OC(C)=O)c(N(C)C(C)=O)cc(OC(C)=O)c1n2C | -0.65%
CN(C)CCSCC(=O)N1c2ccccc2Sc2ccc(Cl)cc21 | -7.45%

SMILES | growth inhibition
CC(=O)Oc1cc2c(cc1C(NC(N)=O)c1ccc3c(c1)OCO3)OCO2 (stereo not given) | 2.7%
CCCCCCCCCCCCN=Cc1cc(Cc2ccc(O)c(C=NCCCCCCCCCCCC)c2)ccc1O | 80.4% (active)
O=c1[nH]c(=O)n(C2CC(O)C(CO)O2)cc1/C=C/Br (stereo not given) | -9.25%
CC(C)(C)OC(=O)CC(c1ccccc1)c1ccccc1 | -9.4%
CC(=O)OCSc1ncnc2c1ncn2CN1CCOCC1 | 2.25%
c1ccc(CCCC2Sc3cccc4cccc(c34)S2)cc1 | -25.6%
Cc1c2oc3c(C)ccc(C(=O)NCCN4CCN(c5ccccc5)CC4)c3nc-2c(C(=O)NCCN2CCN(c3ccccc3)CC2)c(N)c1=O | 2.2%
CO/N=C1C=C/C(=N\OC)C\1 | -28.2%
C(CCc1nnc2c(n1)CCCC2)Cc1nnc2c(n1)CCCC2 | -17.9%
Nc1nc2ncn(CC(O)COC(=O)c3ccccc3)c2c(=O)[nH]1 (stereo not given) | -8.85%
COC(=O)C1(C(=O)OC)CC(=O)c2c(OC(=O)c3cccc(OC)c3C#N)ccc(OC(=O)c3cccc(OC)c3C#N)c2C1 | 3.95%
CCCSC(=O)Nc1ccc(Cc2ccc(NC(=O)SCCC)cc2)cc1 | -17.3%
CCCc1cc(=O)oc2c3c(c4c(c12)OC(C)(C)C=C4)OC(C)[C@H](C)[C@@H]3O (stereo not given in full) | 11.4%
COc1cccc(-c2nc(-c3cnccn3)n(Cc3ccccc3)n2)c1 | -60.7%
Cc1nc2nc(N)nnc2c(=O)[nH]1 | 3.2%
C(=C\P(c1ccccc1)c1ccccc1)/P(/C=C/P(c1ccccc1)c1ccccc1)c1ccccc1 | -14.8%
O=C(c1cccs1)c1cccs1 | -12.9%
Cc1cn(C2CC(OC(=O)C(Cc3ccccc3)NC(=O)OCc3ccccc3)C(COC(=O)C(Cc3ccccc3)NC(=O)OCc3ccccc3)O2)c(=O)[nH]c1=O (stereo not given) | -3.65%
C/C(=C(/O)c1ccc(Cl)cc1)c1nc2cc(Cl)cc([N+](=O)[O-])c2[nH]c1=O | 43.3%
CC(=O)OCC1OC(OC(C)=O)C(NS(=O)(=O)Cc2ccccc2)C(OC(C)=O)C1OC(C)=O (stereo not given) | 17.4%
